# More than one record can exist for a structure, and the calls need not agree. Calls of active or inactive are those of the source. How the source made its calls: active means hit-call score of the fitted dose curve at least 0.9, where 1 is the maximum; inactive means score below 0.9.
# Read-out: Epidermal growth factor receptor (EGFR), EGFR (gene 1956)
# Test: BSK_hDFCGF_EGFR: BioMAP Diversity Plus: hDFCGF Assay for Epidermal growth factor receptor (EGFR) Biomarker Activity (AID 2283057)
# Settings: primary human foreskin fibroblasts; actives raise or lower the signal
# Method: BSK_hDFCGF is a cell-based, multiplexed-readout assay that uses foreskin fibroblast, a human skin primary cell, with measurements taken at 24 hours after chemical dosing in a 96-well plate.BSK_hDFCGF_EGFR is an assay component measured in the BSK_hDFCGF assay. It measures EGFR antibody related to regulation of gene expression using ELISA technology.Data from the assay component BSK_hDFCGF_EGFR was analyzed into 1 assay endpoint. This assay endpoint, BSK_hDFCGF_EGFR, was analyzed with bidirectional fitting relative to DMSO as the negative control and baseline of activity. Using a type of binding reporter, gain or loss-of-signal activity can be used to understand changes in the signaling as they relate to the gene EGFR. Furthermore, this assay endpoint can be referred to as a primary readout, because this assay has produced multiple assay endpoints where this one serves a signaling function. To generalize the intended target to other relatable targets, this assay endpoint is annotated to the kinase intended target family, where the subfamily is receptor tyrosine kinase.
# The levels of cell surface (or secreted, indicated by the prefix "s") biomarker endpoints were measured by ELISA. Overt cytotoxicity to cells in confluent adherent cultures (all systems other than the BT system) was assessed by measuring total protein levels using sulforhodamine B (SRB) staining in parallel cultures at the time of biomarker measurements, indicated as SRB endpoints. For proliferation assays for adherent cell types, individual cell types are cultured at sub-confluence and relative cell numbers quantified by SRB staining at time points optimized for each system (48 h: 3C and CASM3C systems; 72 h: BT and HDF3CGF systems; 96 h: SAg system). SRB was performed by staining cells with 0.1% SRB after fixation with 10% TCA and reading wells at 560 nm.Viability and proliferation of PBMC (T cells) was quantified by Alamar Blue reduction for the SAg and BT systems. For PBMC viability (referred to as PBMC Cytotoxicity within the assay endpoint names), cells were plated (75,000/well in a 96-well plate) and then chemical samples added for 1 h before addition of activators, SEB and TSST-1 (20 ng/mL final concentration each). Cells were incubated for 90 h. Then, Alamar Blue (20 uL/well) (Invitrogen, Cat DAL1100) was added for 6 h, and the plates were read with a fluorescence microplate reader at 546/580 nm (excitation/emission). For PBMC proliferation, cells were plated and activated as above but incubated for only 16 h prior to addition of Alamar Blue. Plates were read after 6 h.
SMILES,outcome,AC50
CCCCC(CC)CN1C(=O)C2C3C=CC(C3)C2C1=O (stereo not given),inactive,
CCN(Cc1c(F)cccc1Cl)c1c([N+](=O)[O-])cc(C(F)(F)F)cc1[N+](=O)[O-],inactive,
COC(=O)c1ccccc1C(=O)O,inactive,
CCOC(=O)COc1cc(-n2ncc(C(F)(F)F)c(C)c2=O)c(F)cc1Cl,inactive,
CC(C)CCCCCCc1ccc(O)cc1,,12.2 µM (active)
CCC(O)=C1C(=O)CC(C(=O)O)CC1=O (stereo not given),inactive,
CCCCOCCOCCOCc1cc2c(cc1CCC)OCO2,inactive,
CCSC(=O)N(CC(C)C)CC(C)C,,5.32 µM (active)
CCCN(CCC)c1c([N+](=O)[O-])cc(C(F)(F)F)c(N)c1[N+](=O)[O-],inactive,
C#C[C@]1(O)CC[C@H]2[C@@H]3CCC4=CC(=O)CC[C@@H]4[C@H]3CC[C@@]21CC,inactive,
COC(=O)c1ccc(I)cc1S(=O)(=O)NC(=O)Nc1nc(C)nc(OC)n1,inactive,
CC(C)(c1ccc(O)cc1)c1ccc(O)cc1,inactive,
COC(=O)c1ccc(CNS(C)(=O)=O)cc1S(=O)(=O)NC(=O)Nc1nc(OC)cc(OC)n1,inactive,
CCCCCCC(C)OC(=O)COc1nc(F)c(Cl)c(N)c1Cl (stereo not given),inactive,
COC(=O)c1cccc(C)c1S(=O)(=O)NC(=O)Nc1nc(OCC(F)(F)F)nc(N(C)C)n1,inactive,
S=C(S)NCCNC(=S)S.[Mn+2].[S-]C([S-])=NCCN=C([S-])[S-].[Zn+2],inactive,
COC(=O)c1c(Cl)nn(C)c1S(=O)(=O)NC(=O)Nc1nc(OC)cc(OC)n1,inactive,
CCCCOC(=O)[C@@H](C)Oc1ccc(Oc2ccc(C(F)(F)F)cn2)cc1,inactive,
O=C(O)C1(C(=O)Nc2ccc(Cl)cc2Cl)CC1,inactive,
c1ccc2[nH]c(-c3cscn3)nc2c1,inactive,

SMILES,outcome,AC50
CCCOC(=O)c1ccc(C(=O)OCCC)nc1,inactive,
CCCN(CCC)C(=O)SCC,inactive,
C=CCOC(Cn1ccnc1)c1ccc(Cl)cc1Cl (stereo not given),inactive,
N#CSCSc1nc2ccccc2s1,inactive,2.01 µM (active)
CC(C)(C)[C@@H](O)[C@@H](Cc1ccc(Cl)cc1)n1cncn1,inactive,
N[C@@H](Cc1cc(I)c(Oc2ccc(O)c(I)c2)c(I)c1)C(=O)O,inactive,
CCOC(=O)NCCOc1ccc(Oc2ccccc2)cc1,inactive,
CCCCOC(=O)C(C)Oc1ccc(Oc2ccc(C(F)(F)F)cn2)cc1 (stereo not given),inactive,
CCC(C)OC(=O)N1CCCCC1CCO (stereo not given),inactive,
C[C@]12C[C@H](O)[C@H]3[C@@H](CCC4=CC(=O)CC[C@@]43C)[C@@H]1CC[C@@H]2C(=O)CO,inactive,
CC(=O)S[C@@H]1CC2=CC(=O)CC[C@]2(C)[C@H]2CC[C@@]3(C)[C@@H](CC[C@@]34CCC(=O)O4)[C@H]12,inactive,
COC(=O)c1ccccc1S(=O)(=O)NC(=O)Nc1nc(OC(F)F)cc(OC(F)F)n1,inactive,
CCOC(=O)[C@H](C)Oc1ccc(Oc2nc3ccc(Cl)cc3o2)cc1,inactive,
C#CCOC(=O)[C@@H](C)Oc1ccc(Oc2ncc(Cl)cc2F)cc1,inactive,
CCCCC(CC)COC(=O)c1ccccc1C(=O)O (stereo not given),inactive,
O=C(O)c1ccccc1,inactive,
O=C(c1ccc(O)cc1O)c1ccc(O)cc1O,inactive,
COC(=O)CSc1cc(N=c2sc(=O)n3n2CCCC3)c(F)cc1Cl,inactive,
COCCO,inactive,
